Test results as given in PubChem BioAssay (NCI).
Compounds without any hit were thinned out: in the full panel of roughly 83,000, 20% have a hit.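 96-well plates, one dose, 48 hours. Percent growth reported; active if below 10.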 A number with no mark means an inactive call. Active and inactive are the calls of the source.

Key:
Experiment in all cases: NCI-60 one-dose screen, 48 h (100 = growth as untreated, 0 = no growth, -100 = all killed)
Settings in all cases: 10 µM unless noted
[1] = system: SK-MEL-2 melanoma
[2] = system: EKVX NSCLC
[3] = system: SN12C renal
[4] = system: UO-31 renal
[5] = system: TK-10 renal
[6] = system: ACHN renal
[7] = system: CAKI-1 renal
[8] = system: A498 renal
[9] = system: CCRF-CEM leukemia
[10] = system: MOLT-4 leukemia
[11] = system: SR leukemia
[12] = system: RPMI-8226 leukemia
[13] = system: OVCAR-5 ovarian
[14] = system: OVCAR-4 ovarian
[15] = system: SK-OV-3 ovarian
[16] = system: IGROV1 ovarian
[17] = system: OVCAR-3 ovarian
[18] = system: HS 578T breast
[19] = system: NCI/ADR-RES ovarian
[20] = system: OVCAR-8 ovarian

SMILES | growth [1] [%] | growth [2] [%] | growth [3] [%] | growth [4] [%] | growth [5] [%] | growth [6] [%] | growth [7] | growth [8] [%] | growth [9] [%] | growth [10] | growth [11] | growth [12] | growth [13] [%] | growth [14] [%] | growth [15] [%] | growth [16] [%] | growth [17] | growth [18] [%] | growth [19] [%] | growth [20] [%]
CCc1ccc(Oc2c(-c3ccc(OCCc4cccc(C(F)(F)F)c4)cc3O)n[nH]c2C(F)(F)F)cc1 | 55.4 | 50.1 | 19.9 | 16.1 | 58.4 | 16.6 | 63.3% | 35.9 | 11.6 | 4.53% (active) | 47.3% | 3.94% (active) | 84.3 | 22 | 64.9 | 32.8 | 0.567% (active) | 51.1 | 42 | 
CC(C)c1cc(C(C)C)c(S(=O)(=O)Oc2ccc(NC(=O)c3ccc(Cl)cc3)cc2)c(C(C)C)c1 | 31.3 | 19.4 | 21.4 | 29.9 | 42.5 | 15.4 | 21.6% | 17.7 | 25.2 | 17.6% | 25.9% | 16.4% | 86.4 | 39.6 | 78.2 | 47.1 | 31.6% | 39.5 | 35.6 | 
CCOC(=O)c1c(C)nc2c(c1N)CC(=O)N2Cc1ccc(F)cc1 | 92.6 | 94.9 | 93.2 | 88.6 | 97.3 | 95.7 | 92.9% | 64.1 | 85.3 | 85% | 99.5% | 80.1% | 103 | 94.7 | 95 | 104 | 99.5% | 91.5 | 99 | 
Cc1ccc(C(=O)NN2C(=O)CSC2c2ccc(Cl)cc2)cn1 (stereo not given) | 102 | 110 | 91.4 | 21.8 | 128 | 96.5 | 80.7% | 164 | 117 | 82.2% | 80.8% | 113% | 92.3 | 101 | 97.1 | 54.8 | 111% | 130 | 93.2 | 
CCOC(=O)c1c2c(n(-c3ccc(C#N)cc3)c1-c1ccccc1)C=CCC2 | 79.6 | 93.2 | 101 | 81.8 | 96.5 | 86.8 | 76.4% | 96.7 | 95.8 | 81.2% | 92.1% | 85.8% | 96.7 | 77.2 | 89.6 | 77.9 | 105% | 99.3 |  | 
Cc1cc2[nH]c(=O)c3c4ncccc4cn3c2cc1C | 93.8 | 60.9 | 39.3 | 37.1 | 18.1 | 32.2 | -24.7% (active) | 105 | 21.7 | 19.4% | -1.41% (active) | 2.89% (active) |  |  | 87.4 | 24.5 | -21.7% (active) | 101 | 34.3 | 39.6
Cc1ccc(S(=O)(=O)Oc2ccc(NC(=O)c3ccc(Cl)cc3)cc2)cc1 | 99.8 | 91.3 | 96.1 | 91.6 | 92.5 | 102 | 100% | 93.9 | 104 | 104% | 93.6% | 97.6% | 107 | 96.5 | 98.5 | 97.8 | 103% | 107 | 99.4 | 
Cc1ccc2c(-c3cc(-c4ccccc4)nc(N)c3C#N)cc(=O)oc2c1 | 97.1 | 113 | 91.2 | 86.3 | 101 | 99.3 | 100% | 63.6 | 105 | 94.5% | 100% | 101% | 96.9 | 114 | 104 | 110 | 106% | 90.2 | 95.2 | 
